Experimental data published in PubChem BioAssay (Tox21).
Results filed as inconclusive are left out. Calls of active or inactive are those of the source. Unless noted, calls come from the whole dose curve; as a rule, active = well fitted curve in the direction sought with a large enough effect in the repeat runs; inconclusive = weak or mixed curves; inactive = no such curve, though single readings can be large; an effect the other way counts as inactive or inconclusive.

Legend:
[1] = qHTS assay to identify small molecule antagonists of the TGF-beta/Smad signaling pathway - cell viability counter screen (AID 1346824); note: nearly all actives have a fitted effect of over 50% in size; note: potency is the fitted concentration of half-maximal effect
How it was run: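 Cytotoxicity counter-screen run in the same wells as the beta-lactamase Smad reporter read: CellTiter-Glo luminescence after 30 min at room temperature. HEK 293T SBE-bla cells had 5 hr compound exposure at 37 C with TGF-beta1 (0.25 ng/mL stock).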

[2] = qHTS assay to identify small molecule agonists of the TGF-beta/Smad signaling pathway - cell viability counter screen (AID 1346829); note: nearly all actives have a fitted effect of over 45% in size; note: potency is the fitted concentration of half-maximal effect; for activity change, negative = cytotoxicity: top concentration of the series differs between compounds
How it was run: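 Cytotoxicity counter screen: CellTiter-Glo luminescence (30 min, room temperature) measured in the SBE-bla HEK 293T reporter wells after 5 hr compound treatment at 37 C and the 2 hr substrate step.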

[3] = target: Thyrotropin-releasing hormone receptor (Homo sapiens) (UniProt P34981); experiment: qHTS assay to identify small molecule antagonists of the thyrotropin-releasing hormone receptor (TRHR) signaling pathway (AID 1346877; active = well fitted inhibition curve with a large enough effect in the repeat runs, not every such curve was filed as active; note: series mostly up to about 51 µM)
How it was run: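 HEK293/TRHR cells, 18 h, 37 °C; Ca2+ dye 2 h; cpd 5 min RT; TRH 1 nM final; fluorescence read 3 min, 1 s intervals; 15 concs, triplicate.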

[4] = target: Thyrotropin-releasing hormone receptor (Homo sapiens) (UniProt P34981); experiment: qHTS assay to identify small molecule agonists of the thyrotropin-releasing hormone receptor (TRHR) signaling pathway (AID 1346891; calls by dose curve; note: potency is the fitted concentration of half-maximal effect; for activation: series mostly up to about 58 µM)
How it was run: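 TRHR-expressing HEK293 cells were plated 18 h at 37 °C/5% CO2, loaded with calcium dye 2 h at 37 °C, then given compound in DMSO; fluorescence was read kinetically for 3 min at 1 s intervals.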

[5] = Human pregnane X receptor (PXR) small molecule agonists, qHTS cell viability counter screen (AID 1346977); note: nearly all actives have a fitted effect of over 50% in size; note: potency is the fitted concentration of half-maximal effect
How it was run: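 PXR-Luc HepG2 cells in medium with 5% charcoal-stripped FBS were pre-incubated 5hr, then exposed to compounds for 24hr at 37C. Viability was read in the same wells by CellTiter-Fluor fluorescence, reagent added after 23hr with a 1hr incubation.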

[6] = Caspase-3/7 induction in HepG2 cells by small molecules, qHTS assay (AID 1346978); note: nearly all actives have a fitted effect of over 15% in size; note: potency is the fitted concentration of half-maximal effect
How it was run: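 Caspase-3/7 induction was measured by Caspase-Glo 3/7 luminescence (30 min, room temperature) after a 17 hr compound exposure of wild-type HepG2 cells seeded at 2,000 per well and pre-incubated 5 hr.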

[7] = Caspase-3/7 induction in CHO-K1 cells by small molecules, qHTS cell viability counter screen (AID 1346979); note: nearly all actives have a fitted effect of over 35% in size; note: potency is the fitted concentration of half-maximal effect
How it was run: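 Wild-type CHO-K1 cells were seeded at 1,500 per well, rested 5hr at 37 C, then exposed to compounds in DMSO. After 16hr, CellTiter-Fluor reagent was added and fluorescence read 1hr later as the viability measure.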

[8] = Caspase-3/7 induction in CHO-K1 cells by small molecules, qHTS assay (AID 1346980); note: nearly all actives have a fitted effect of over 15% in size; note: potency is the fitted concentration of half-maximal effect
How it was run: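 Luminescent Caspase-Glo 3/7 read (30min, room temperature) quantified apoptosis induction. Cells were wild-type CHO-K1, treated with compound for 17hr at 37 C and 5% CO2.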

[9] = Caspase-3/7 induction in HepG2 cells by small molecules, qHTS cell viability counter screen (AID 1346981); note: nearly all actives have a fitted effect of over 30% in size; note: potency is the fitted concentration of half-maximal effect; for activity change, negative = cytotoxicity: series mostly up to about 92 µM
How it was run: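 Fluorescence read-out of live-cell protease activity (CellTiter-Fluor) after 1 hr with reagent. This was measured in the same wells as the caspase-3/7 luminescence, on HepG2 cells exposed to DMSO-dissolved compounds for 16 hr at 37 C.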

[10] = qHTS assay to identify small molecule agonists of the TGF-beta/Smad signaling pathway (AID 1346859; active = well fitted activation curve with a large enough effect in the signal ratio in the repeat runs, not every such curve was filed as active; the % refers to the signal ratio; note: series mostly up to about 77 µM)
How it was run: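 HEK 293T cells stably carrying a beta-lactamase reporter driven by the Smad binding element were seeded overnight, exposed to DMSO-dissolved compounds for 5 hr at 37 C, 5% CO2, then loaded with FRET substrate for 2 hr at room temperature.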
% is set by controls: 0 for no effect and ±100 for the full control effect.

Chain of Thyrotropin-releasing hormone receptor (Homo sapiens) (P34981 whole entry, looked up): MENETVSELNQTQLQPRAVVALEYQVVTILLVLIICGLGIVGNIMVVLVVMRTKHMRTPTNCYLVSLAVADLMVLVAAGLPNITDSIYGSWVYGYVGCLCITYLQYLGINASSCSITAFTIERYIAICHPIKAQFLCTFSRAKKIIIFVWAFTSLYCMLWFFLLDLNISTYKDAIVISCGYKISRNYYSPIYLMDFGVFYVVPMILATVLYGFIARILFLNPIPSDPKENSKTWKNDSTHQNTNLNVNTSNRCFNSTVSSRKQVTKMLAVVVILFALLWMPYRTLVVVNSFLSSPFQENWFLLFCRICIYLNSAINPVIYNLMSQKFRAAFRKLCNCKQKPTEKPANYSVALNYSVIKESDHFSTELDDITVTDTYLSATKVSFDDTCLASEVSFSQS

CCC(=O)OC/C=C(\C)CCC=C(C)C
inactive: Potency [1] | Potency [2] | Potency [3] | Potency [4] | Potency [5] | Potency [6] | Potency [7] | Potency [8] | Potency [9]

Oc1ccc(Cl)cc1C1CCCC1
inactive: Potency [1] | Potency [2] | Potency [3] | Potency [4] | Potency [5] | Potency [8] | Potency [9]

N#CCCOCCC#N
inactive: Potency [1] | Potency [2] | Potency [3] | Potency [4] | Potency [5] | Potency [6] | Potency [7] | Potency [8] | Potency [9]

O[Si](c1ccccc1)(c1ccccc1)c1ccccc1
inactive: Potency [1] | Potency [2] | Potency [5] | Potency [6] | Potency [8]
active: Potency [7] 30.6 µM

Cc1ccc2n[nH]nc2c1
inactive: Potency [1] | Potency [2] | Potency [3] | Potency [4] | Potency [5] | Potency [6] | Potency [7] | Potency [8] | Potency [9]

c1ccc(-c2ccccc2-c2ccccc2)cc1
inactive: Potency [1] | Potency [2] | Potency [3] | Potency [4] | Potency [6] | Potency [9]

CCCCCCCCCCCCCCCCC(C(=O)O)C(O)(CC(=O)O)C(=O)O (stereo not drawn)
inactive: Potency [1] | Potency [2] | Potency [3] | Potency [4] | Potency [5] | Potency [6] | Potency [7] | Potency [8] | Potency [9]

O=C1CCCCCCCCCCCCCC1
inactive: Potency [1] | Potency [2] | Potency [4] | Potency [5] | Potency [6] | Potency [7] | Potency [8] | Potency [9]

Nc1ccc2c(S(=O)(=O)O)cccc2c1S(=O)(=O)O
inactive: Potency [1] | Potency [2] | Potency [3] | Potency [4] | Potency [5] | Potency [6] | Potency [8] | Potency [9]

Cc1ccc2nc(-c3ccc(N)cc3)sc2c1S(=O)(=O)O
inactive: Potency [1] | Potency [2] | Potency [3] | Potency [4] | Potency [5] | Potency [6] | Potency [7] | Potency [8] | Potency [9]

O=C(CCN1CCC(c2ccccc2)C1)c1ccc2c(c1)OCCO2 (stereo not drawn)
active: Potency [5] 23.7 µM | Potency [7] 26.6 µM
inactive: Potency [1] | Potency [2] | Potency [3] | Potency [4] | Potency [6] | Potency [8] | Potency [9]

N#Cc1nc(Cl)c(Cl)c(Cl)c1Cl
active: Potency [5] 48.6 µM | Potency [7] 1.72 µM | Potency [9] 43.3 µM
inactive: Potency [1] | Potency [2] | Potency [3] | Potency [4] | Potency [6]

COCCC(=O)OC
inactive: Potency [1] | Potency [2] | Potency [3] | Potency [4] | Potency [5] | Potency [6] | Potency [7] | Potency [8] | Potency [9]

CCOC(=O)[C@H](C)O
inactive: Potency [1] | Potency [2] | Potency [5] | Potency [6] | Potency [7] | Potency [8] | Potency [9]

Cc1c(Cl)c(=O)oc2cc(O)ccc12
inactive: Potency [1] | Potency [2] | Potency [4] | Potency [6] | Potency [8]

CC(C)=NNC(N)=S
inactive: Potency [1] | Potency [2] | Potency [4] | Potency [5] | Potency [6] | Potency [8] | Potency [9]

O=C1OC(O)C(C(Cl)Cl)=C1Cl (stereo not drawn)
active: Potency [7] 17.8 µM | Potency [9] 50 µM
inactive: Potency [1] | Potency [2] | Potency [3] | Potency [4] | Potency [6] | Potency [8]

CC(C)(C)c1ccc(OC2CCCCC2O)cc1 (stereo not drawn)
active: Potency [7] 61.1 µM
inactive: Potency [1] | Potency [2] | Potency [3] | Potency [5] | Potency [8] | Potency [9]

CCCCNc1ccc(NCCCC)c2c1C(=O)c1ccccc1C2=O
inactive: viability change, negative = cytotoxic [1] 4.33% [at 15.8 µM] | activity change, negative = cytotoxicity [2] 2.74% [at 15.8 µM] | activity, negative = inhibition [3] 0.3% [at 10.5 µM] | activation [4] -0.167% [at 11.8 µM] | activity change, negative = cytotoxicity [5] -9.38% [at 19 µM] | caspase activation [6] -1.98% [at 19 µM] | caspase-3/7 activation [8] 2.79% [at 19 µM] | activity change, negative = cytotoxicity [9] -16.6% [at 19 µM]
active: Potency [7] 13 µM

O=C(CCCCCCCCc1cccnc1)N1CCC(C=C(c2ccccc2)c2ccccc2)CC1
inactive: Potency [4] | Potency [6] | Potency [8] | Potency [9]
active: Potency [1] 54.9 µM | Potency [2] 54.9 µM

Cc1cc(F)ccc1-c1cc(N2CC[C@@H](O)[C@H]2CO)ncc1N(C)C(=O)C(C)(C)c1cc(C(F)(F)F)cc(C(F)(F)F)c1
inactive: Potency [1] | Potency [2] | Potency [3] | Potency [4]
active: Potency [5] 38 µM | Potency [6] 38 µM | Potency [7] 24 µM | Potency [8] 38 µM | Potency [9] 38 µM

CCCC(=O)c1cc(O)c(O)cc1O
inactive: Potency [1] | Potency [2] | Potency [3] | Potency [4] | Potency [6] | Potency [8]
active: Potency [5] 44.7 µM | Potency [7] 51.4 µM | Potency [9] 40.9 µM

O=C1OC2(c3ccccc31)c1ccc(O)c(Br)c1Oc1c2ccc(O)c1Br
active: Potency [4] 3.89 µM | Potency [7] 27.3 µM | Potency [9] 27.3 µM
inactive: Potency [1] | Potency [2] | Potency [5] | Potency [6] | Potency [8]

CC(C=O)c1ccccc1 (stereo not drawn)
inactive: Potency [1] | Potency [2] | Potency [3] | Potency [4] | Potency [5] | Potency [6] | Potency [7] | Potency [8] | Potency [9]

CCCCCCCCCCCCN1CCCC1=O
active: Potency [7] 61.1 µM | Potency [9] 61.1 µM
inactive: Potency [1] | Potency [2] | Potency [3] | Potency [4] | Potency [8]

CCc1cccc(C)c1N(C(=O)CS(=O)(=O)O)C(C)COC (stereo not drawn)
inactive: Potency [1] | Potency [2] | Potency [3] | Potency [4] | Potency [5] | Potency [6] | Potency [7] | Potency [8] | Potency [9]

O=[N+]([O-])c1ccc(CO)cc1
inactive: Potency [1] | Potency [2] | Potency [3] | Potency [4] | Potency [5] | Potency [6] | Potency [7] | Potency [8] | Potency [9]

CC1CCC(C(C)(C)O)CC1 (stereo not drawn)
inactive: Potency [1] | Potency [2] | Potency [3] | Potency [4] | Potency [5] | Potency [6] | Potency [7] | Potency [8] | Potency [9]

c1ccc2c(c1)-c1ccc3ccc4cccc5cc-2c1c3c45
inactive: Potency [1] | Potency [2] | Potency [3] | Potency [4] | Potency [5] | Potency [6] | Potency [8]

O=C(Nc1ccccc1)c1cc(Cl)ccc1O
inactive: outcome [10] | Potency [3] | Potency [4] | Potency [6] | Potency [8]
active: Potency [5] 12.2 µM | Potency [7] 17.2 µM
